Screening data deposited in PubChem by National Center for Advancing Translational Sciences (NCATS).
Peg3 imprint: qHTS Assay for Compounds that Induce Erasure of Genomic Imprints | AID 1948, 2009 | 110,000 tested, 0.02% active | Potency, µM (doses to about 60.7 µM), for the others: at the highest dose activity change, positive = activation, actives largely listed as activators | mouse ES Peg3-LacZ reporter, beta-gal luminescence, 40 h
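Readout: BetaGlo luminescence (5 min, room temp) for LacZ from the normally silent maternal Peg3 allele in female Peg3LacZ-Neo ES cells. Cells 300/well, 40 h, 37C, 5% CO2. Data normalized per plate to negative controls.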
p53ts 32C tox: qHTS Screen for Compounds that Selectively Target Cancer Cells with p53 Mutations: Cytotoxicity of p53ts Cells at the Permissive Temperature; H1299-p53A138V at 32C, ATP luminescence viability, 24 h; Potency, µM (doses to about 46.1 µM), without a hit: at the top dose activity change, negative = cytotoxicity, usual class: cytotoxic; 130,000 tested, 0.93% active; AID 924, 2007;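 further: 0% = DMSO and -100% = full killing by reference compound; nearly all actives have a fitted effect of over 55% in size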
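Viability by ATPlite luminescence after 24 h compound treatment (up to 46 uM) at the permissive 32C. Cells are H1299 carrying p53 A138V. Scale runs from DMSO basal to 100 uM tamoxifen as full kill; AC50 from Hill fits.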
p53ts 39C tox: qHTS Screen for Compounds that Selectively Target Cancer Cells with p53 Mutations: Cytotoxicity of p53ts Cells at the Nonpermissive Temperature; Potency, µM (highest dose often 46.1 µM), for inactives: top-dose activity change, negative = cell killing, usual class: cytotoxic; H1299-p53A138V viability at 39C, ATP luminescence, 24 h; 130,000 tested, 1.5% active; further: on the % scale 0 is the no-effect control and ±100 the full control effect; nearly all actives have a fitted effect of over 55% in size
IkB sig inh: IkB Signaling; Potency, µM (titrated, usually from 57.1 µM), for the others: at the top dose IkBa stabilization activation; 110,000 tested, 0.04% active; ABC-DLBCL IkBa-CBG/CBR dual luciferase ratio, 4 h; response scale: scaled: untreated 0%, proteasome inhibitor 100%; active means well fitted curve in the direction sought with a large enough effect in the signal ratio, not every such curve was filed as active; inconclusive means small, poorly fitted or top-dose-only effect, or a change in a side signal; the % refers to the signal ratio;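 further: the direction sought is a rising ratio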
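Luminescence ratio of IκBα-fused green versus native red beetle luciferase in OCI-Ly3 cells, 4 h post-doxycycline with compound; red signal alone, scaled from basal (0%) to zero light (-100%), flagged nonspecific or cytotoxic effects.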
Starred values were filed as active, the others as inactive; ? = inconclusive; nt = not tested or not shown; [ ] = dose if it differs, or a comment. An excerpt weighted towards active compounds, which were near 1.6% of everything screened. Unless noted, the call rests on the fitted dose curve; in most records, active means well fitted curve in the direction sought with a large enough effect; inconclusive means small, poorly fitted or top-dose-only effect, or another doubt; inactive means no such curve, though single readings can be large; an effect the other way counts as inactive or inconclusive. Potency means the concentration at half of the fitted maximal effect.

SMILES	Peg3 imprint	p53ts 32C tox	p53ts 39C tox	IkB sig inh
CC(=O)Nc1cc(C(=O)NCc2ccc(F)cc2)ccc1Sc1ccc(C)cc1	-12%[10.9 µM]	0%	4%	?
CCOC(=O)c1ccc(NC(=O)c2nsc3ccccc23)cc1	-47%[10.9 µM]	?	13µM*	?
COCCCNc1ncnc2c1cnn2-c1ccc(F)cc1	-15%[10.9 µM]	?	10µM*	-2%
CCCn1c(=N)n(CC(O)COc2cccc(C)c2)c2ccccc21 (configuration not stated)	-17%	-14%	-23%	?
COc1ccc(C)cc1Nc1cc(C)nc2nc(C)nn12	-22%	-3%	5%	-4%
Cc1ccc(/C=c2/sc3n(c2=O)CCCN=3)o1	nt	-23%	-19%	nt
COc1ccc(NC(=O)c2ccco2)cc1NC(=O)COc1ccc(Cl)c(C)c1	-6%[10.9 µM]	?	10µM*	-1%
O=c1c2cc3c(cc2nc2sc(Nc4ccccc4)nn12)OCO3	-4%[10.9 µM]	13µM*	16µM*	-1%
c1ccc(-c2noc(-c3ccc4ccccc4c3)n2)nc1	-91%	0.32µM*	0.63µM*	?
Cc1ccc2nc(-c3ccc(NC(=O)c4ccc(S(C)(=O)=O)cc4)cc3)sc2c1	?	2%	7%	0%
CCCc1nnc(NC(=O)c2nc(S(=O)(=O)Cc3ccc(C)cc3)ncc2Cl)s1	-13%[10.9 µM]	?	?	-1%
CCOc1ccc(N2C(=O)CC(SCCN)C2=O)cc1 (configuration not stated)	nt	13µM*	13µM*	0%
CCc1ccccc1N1CC(c2nc3ccccc3n2CCOc2ccc(Cl)c(C)c2)CC1=O (configuration not stated)	-10%[10.9 µM]	?	32µM*	?
O=C(Nc1cccc(-c2nc3ncccc3o2)c1)c1ccc(-c2cccc(Cl)c2Cl)o1	-13%[10.9 µM]	10µM*	13µM*	?
O=S(=O)(Nc1cccnc1)c1cccc2cccnc12	-13%	5%	4%	-1%
Clc1cccc(N2CCN(c3ncnc4c3nc3n4CCCCC3)CC2)c1	-22%[10.9 µM]	?	13µM*	?
CCN(CC)c1ccc2cc(C(N)=O)c(=O)oc2c1	nt	-10%	-6%	nt
Cc1ccc(/C=C/c2nc3ccccc3n2S(=O)(=O)c2cccc(Cl)c2)cc1	-84%[10.9 µM]	3.2µM*	3.2µM*	?
Cc1ccc(-c2nc3cc(C(C)C)ccc3o2)cc1NC(=O)c1cc2ccccc2o1	-12%[10.9 µM]	0%	4%	42%
CCOC(=O)c1sc(NC(=O)/C=C/c2ccc(OCC)cc2)c(C(=O)OCC)c1C	-16%[10.9 µM]	13%	2%	1%
O=[N+]([O-])c1cccc(/C=N\NC2=CS(=O)(=O)C=C2)c1	-4%[10.9 µM]	3%[9.22 µM]	-4%[9.22 µM]	-1%[11.4 µM]
O=C(Nc1ccc(C(F)(F)F)cc1)c1cc(S(=O)(=O)NC2CCCCC2)ccc1F	-14%[10.9 µM]	22%	10µM*	?
Cc1ccc(S(=O)(=O)Nc2cc3c(C(=O)OCc4ccccc4)c(C)oc3c3ccccc23)cc1	-12%[10.9 µM]	1%	-21%	?
O=C(N/N=C/c1c[nH]c2ccccc12)c1cc(-c2ccc3ccccc3c2)n[nH]1	nt	?	16µM*	nt
Cc1ccc2nc(-c3ccc(SCC(=O)O)nc3)[nH]c2c1	-66%	-12%	-15%	4%
SMILES	Peg3 imprint	p53ts 32C tox	p53ts 39C tox	IkB sig inh
COc1cccc(Cn2c(=O)c(-c3cc(F)cc(F)c3)nc3cnc(N4CCNCC4)nc32)c1	-41%	?	16µM*	0%[11.4 µM]
CSc1ccc(/C=C/c2nc3ccccc3n2S(=O)(=O)c2ccc(F)c(C)c2)cc1	-26%[10.9 µM]	7.9µM*	4µM*	?
CCc1ccc(NC(=O)c2ccc(F)c(S(=O)(=O)NCCc3ccc(OC)c(OC)c3)c2)cc1	-23%[10.9 µM]	8%	-14%	?
CCOC(=O)c1ccc(N2C(=O)c3n[nH]c(-c4cccs4)c3C2c2cccc(F)c2)cc1 (configuration not stated)	-7%[10.9 µM]	17%	6.3µM*	?
COc1ccc2cc(C(=O)CCC(=O)O)ccc2c1	-10%[10.9 µM]	-25%[9.22 µM]	-16%[9.22 µM]	-2%[11.4 µM]
N.N.N.N.N.N.N.N.N.N.N.N.N.N.O.O.[Ru].[Ru].[Ru]	nt	-13%	-4%	-3%
Cc1ccc(-c2nc(-c3ccccc3)no2)c(Cl)c1	-82%	5µM*	7.9µM*	?
COc1cccc(-c2nnc(SCC(=O)Nc3cc(C)on3)o2)c1	-82%	?	?	2%
COCCn1c(C)cc(C(=O)CSc2n[nH]c(N)n2)c1C	-10%	-2%	4%	2%
O[C@@H](c1cc([C@@]23C[C@H]4CC[C@@H]2C[C@H](C4)C3)nc2c(Cl)cc(Cl)cc12)[C@@H]1CCCCN1	nt	7%[9.22 µM]	-25%[9.22 µM]	1%[11.4 µM]
CN1CCN(C(=O)c2cc(-c3ccc(O)cc3)on2)CC1	-17%	-10%	-13%	2%
COc1ccc(NC(=O)CCc2c(C)nn(-c3ccc(N4CCCCC4)nn3)c2C)cc1Cl	-29%[10.9 µM]	16µM*	10µM*	3%
CCCCN(CCCNC(=O)c1cc(Nc2cccc(SC)c2)nc2ccccc12)Cc1ccccc1	-31%[10.9 µM]	-16%	4.5µM*	?
CC(C)C[C@H](NC(=O)[C@@H](O)[C@@H](N)Cc1ccccc1)C(=O)O	nt	-2%	7%	15%
Cc1ccccc1CNC(=O)Nc1ccc2c(c1)N(C)C(=O)c1ccccc1S2	-9%[10.9 µM]	5%	4%	1%
Cc1ccc(S(=O)(=O)O[C@H]2CC(C(C)(C)C)CC[C@@H]2c2ccccc2)cc1 (some centres not stated)	-8%[10.9 µM]	nt	nt	nt
O=C(O)CCCCCC[C@@H]1C(=O)NC(=O)N1CC[C@@H](O)C1CCCCC1	nt	nt	nt	11%
CC1CCN(CCNC(=O)c2ccc(Cn3c(SCc4ccccc4)nc4cccnc43)cc2)CC1	-18%[10.9 µM]	?	10µM*	?
CSc1ccc(CCNC(=O)c2ccc(-n3c(C)cc4c3CCCC4)cc2)cc1	nt	-5%	nt	nt
C=C[C@@](C)(O)CC[C@H]1[C@]2(C)CCCC(C)(C)[C@H]2CC[C@]1(C)O	nt	nt	nt	1%[11.4 µM]
Cc1c(NS(C)(=O)=O)cccc1-c1nc2ccccc2s1	-34%[10.9 µM]	?	?	-2%
Nc1nc(N)nc(CCCCc2nc(N)nc(N)n2)n1	nt	nt	nt	0%[11.4 µM]
C[C@H](N)C(=O)OC(C)(C)Cc1ccc(Cl)cc1	nt	-7%	5%	-5%
O=C(NCCN1CCCCC1)c1ccc(Cn2c(SCc3ccccc3)nc3cccnc32)cc1	-12%[10.9 µM]	13µM*	10µM*	?
Cc1ccc(N2CCN(C(=O)c3cnn(-c4ccc(C)c(C)c4)c3C3CCNCC3)CC2)c(C)c1	1%[10.9 µM]	-5%	20µM*	1%
